Experimental data published in PubChem BioAssay AID588358 (NMMLSC, 2011).
The campaign covered roughly 310,000 compounds. About 1,500 (0.48%) were called active.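 The calls were made as follows: active = binding more than 3 SD below its plate's average and above zero; inconclusive = below that plate limit but binding exactly zero; inactive = the rest.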 Many of the other results were omitted from the sample, so actives are more common in it than they were.

Target: Desmoglein-3 (Homo sapiens) (UniProt P32926)
Sequence (P32926 whole entry, looked up, the tested form may be a part): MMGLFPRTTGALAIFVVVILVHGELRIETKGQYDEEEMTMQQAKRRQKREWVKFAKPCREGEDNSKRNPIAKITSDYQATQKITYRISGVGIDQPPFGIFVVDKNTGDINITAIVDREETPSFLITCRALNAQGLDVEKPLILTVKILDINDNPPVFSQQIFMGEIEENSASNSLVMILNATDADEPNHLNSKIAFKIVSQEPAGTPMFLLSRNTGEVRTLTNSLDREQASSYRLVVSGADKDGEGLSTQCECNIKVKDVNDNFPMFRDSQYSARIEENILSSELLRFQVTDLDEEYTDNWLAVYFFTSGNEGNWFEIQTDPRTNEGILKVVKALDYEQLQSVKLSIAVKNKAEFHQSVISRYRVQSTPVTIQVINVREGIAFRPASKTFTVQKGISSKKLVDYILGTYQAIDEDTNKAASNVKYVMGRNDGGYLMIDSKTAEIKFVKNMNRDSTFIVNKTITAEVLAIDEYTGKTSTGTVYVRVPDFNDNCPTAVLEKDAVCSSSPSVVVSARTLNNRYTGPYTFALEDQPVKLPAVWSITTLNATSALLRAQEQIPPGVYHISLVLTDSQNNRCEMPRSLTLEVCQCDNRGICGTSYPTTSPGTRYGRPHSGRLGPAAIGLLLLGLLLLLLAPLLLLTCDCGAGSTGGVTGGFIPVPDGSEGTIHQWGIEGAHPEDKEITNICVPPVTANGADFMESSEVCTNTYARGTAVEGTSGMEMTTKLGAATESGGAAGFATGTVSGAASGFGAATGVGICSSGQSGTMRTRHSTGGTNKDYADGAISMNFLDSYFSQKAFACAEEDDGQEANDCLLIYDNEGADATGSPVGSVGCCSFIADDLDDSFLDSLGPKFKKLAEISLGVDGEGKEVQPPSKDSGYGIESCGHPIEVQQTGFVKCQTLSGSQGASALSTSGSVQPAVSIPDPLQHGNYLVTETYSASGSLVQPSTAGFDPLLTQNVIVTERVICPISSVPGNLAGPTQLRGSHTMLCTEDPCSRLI
Assay: inhibitors of pemphigus antibody binding to DSG3, primary screen, biochemical, bead-based, flow cytometry, scFv-GFP (AID 588358);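 also: hits lower antibody fragment binding to DSG3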
Settings: DSG3-coupled beads, scFv-anti-DSG3-GFP binding, at 10 µM, hits give low values

SMILES	binding (percent of control)
O=S(=O)(c1ccccc1)c1nc(-c2ccccc2F)oc1NCc1cccnc1	91.8% (active)
CC1C(=O)N(Cc2cn(CC3CCCCC3)nn2)CCS(=O)(=O)N1Cc1ccc(-c2cccc(N(C)C)c2)cc1 (stereo not given)	101% (inactive)
COc1ccc(CCNC(=S)N2CCN(S(=O)(=O)c3ccc(Cl)cc3)CC2)cc1	106% (inactive)
CCSc1nnc(SCC(=O)NNC(=O)c2ccccc2F)s1	115% (inactive)
O=C(NN=Cc1ccc([N+](=O)[O-])cc1)C1CC1	122% (inactive)
Cc1cccc(C(=O)NC2CCN(CC(=O)Nc3cccc(Cl)c3)CC2)c1	92.9% (inactive)
O=C(NC(Cc1ccccc1)C(=O)N1CCCC(C(F)(F)F)C1)c1ccccc1 (stereo not given)	93.4% (inactive)
CC(C)C1CCN(C(=O)C2CCC(=O)N(C3CCCCCC3)C2)CC1 (stereo not given)	101% (inactive)
C=CCn1c(C)cc(C2=NNC(=NCC)SC2)c1C	80.2% (inactive)
COc1ccc(S(=O)(=O)N(C)C)cc1NC(=O)COC(=O)c1n[nH]c2ccccc12	98.8% (inactive)
O=C(O)C#Cc1cccc2ccccc12	97.7% (inactive)
Cc1ccc(Oc2cnn(-c3ccccc3)c(=O)c2Br)cc1	117% (inactive)
COc1ccc(CCNC(=O)/C(C#N)=C2\N=C(NC(=O)c3cccs3)c3ccccc32)cc1	81.2% (active)
Cc1ccc(S(=O)(=O)N2CCCCC2)cc1NC(=O)c1cccnc1	103% (inactive)
COCCn1cnc2c1c(=O)n(Cc1ccc(Br)cc1)c(=O)n2Cc1ccccc1	125% (inactive)
COc1ccc([C@H]2C[C@@H](n3cc(COC(=O)c4ccccc4)nn3)[C@H](O)CN2C(=O)c2cccs2)cc1	106% (inactive)
COc1cc(OC)cc(C(=O)NCCSCc2ccc(Cl)cc2)c1	76.3% (active)
O=C(Nc1cccc(-n2cnnn2)c1)c1cccnc1	104% (inactive)
Cc1ccc(S(=O)(=O)NN=C2CC(C)(C)CC(=O)C2(C)C)cc1	98.4% (inactive)
CCC(=C/c1sc2ccc3ccccc3c2[n+]1C)/C=C1\Sc2ccc3ccccc3c2N1C	75% (active)
Cc1cnc(NC(=O)CSc2nnc(C)s2)s1	101% (inactive)
COc1ccc(N2C(=O)CC(Sc3n[nH]c(-c4ccc(C)cc4)n3)C2=O)cc1 (stereo not given)	85.3% (inactive)
COc1cccc(NC(=O)[C@H](Cc2c[nH]c3ccccc23)NC(=O)[C@@H]2Cc3ccccc3CN2)c1	63.9% (active)

SMILES	binding (percent of control)
Cc1ccc(NC(=O)CN2CCc3ccccc3C2)cc1	95.1% (inactive)
Cc1cccc2c1cnn2C(=O)CCC(=O)NC1CCCCC1	102% (inactive)
CCN(CC)C(=O)C1=C(C)N(Cc2ccc(OC)cc2)C(=O)C(CC(=O)NCCCCc2ccccc2)C1 (stereo not given)	109% (inactive)
O=S(=O)(c1cccc(C(F)(F)F)c1)N1c2ccccc2-n2cccc2C1c1cccnc1 (stereo not given)	99.9% (inactive)
COc1ccc(C(C)(C)C)cc1NC(=O)CN(C)C1=NS(=O)(=O)c2ccccc21	104% (inactive)
COc1ccc([C@H]2N[C@]3(CCCN(CC4CCCCC4)C3=O)[C@H]3C(=O)N(C)C(=O)[C@@H]23)cc1	106% (inactive)
CCc1ccccc1NC(=O)CN1CCN(C(=O)c2cc(C3CC3)nn2-c2ccccc2)CC1	106% (inactive)
Cc1ccc(-c2nc3ccc(Cl)cn3c2Cc2ccccc2)cc1	111% (inactive)
Cc1ccc(C=O)c([B-](F)(F)F)c1	103% (inactive)
CN(CC(=O)Nc1ccccc1[N+](=O)[O-])Cc1ccc(Br)cc1	104% (active)
CCN1C(=O)[C@H]2[C@@H](c3ccc(C(F)(F)F)cc3)N[C@]3(CCCN(Cc4ccc(Br)cc4)C3=O)[C@H]2C1=O	111% (inactive)
CCOC(=O)c1cc(-c2sc(NC(=O)c3ccccc3)nc2C)n(CCO)n1	96.7% (inactive)
CCCCN(C(C)=O)c1ccc2c(c1)C1CC2CCN1Cc1ccccc1 (stereo not given)	101% (inactive)
Cn1nc(N)c2ncc(C(Cl)(Cl)Cl)nc21	100% (inactive)
Cc1cc(C)n(-c2ccc3nncn3n2)n1	99% (inactive)
O=C(c1ccco1)N1CCN(Cc2cccc(C(F)(F)F)c2)CC1	107% (inactive)
COc1ccc(NC(=O)CSc2ncnc3[nH]ncc23)cc1	106% (inactive)
Cc1cccc(OCCNC(=O)CSc2ccc(C(F)(F)F)cc2[N+](=O)[O-])c1	114% (inactive)
CCN1CCN(CCNC(=O)c2ccc3c(c2)NC(=O)/C(=C\c2cccc(Cl)c2)S3)CC1	106% (inactive)
O=C(CSc1ccc(-c2ccc(-n3cccn3)cc2)nn1)Nc1ccc([N+](=O)[O-])cc1	89.5% (active)
CCC(=O)Nc1ccc(Nc2nc(Cl)nc(Nc3ccc(NC(=O)CC)cc3)n2)cc1	81.3% (active)
CCOC(=O)c1c(C)[nH]c(C)c1C(=O)COC(=O)/C=C/c1cccc([N+](=O)[O-])c1	98.5% (inactive)
FC(F)(F)C1CCCN(c2nsc3ccccc23)C1 (stereo not given)	59.3% (active)

SMILES	binding (percent of control)
CC(C)CNS(=O)(=O)c1ccc(C(=O)Nc2ccc3c(c2)OCO3)cc1	85.2% (inactive)
COc1ccc(NC(=O)CCCC(=O)c2ccccc2)cc1	72.9% (active)
CCc1c(N=O)c(-c2ccccc2)n(O)[n+]1[O-]	95.9% (inactive)
O=C(Cc1cccs1)Nc1nnc(C2CC2)s1	125% (inactive)
C[C@H](O)[C@@H]1C(=O)N2CCc3c([nH]c4ccccc34)[C@@H]2C[C@@H]1N(C)C(=O)Nc1ccc(F)cc1	109% (inactive)
COc1ccc(-c2nc(CS(=O)CC(=O)NCc3ccccn3)c(C)o2)cc1 (stereo not given)	17.1% (active)
Cc1cccc(NC(=O)Nc2ccc3c(c2)OCO3)n1	134% (inactive)
CC(OC(=O)c1cccc(S(=O)(=O)N2CCOCC2)c1)C(=O)NCC1CCCCC1 (stereo not given)	106% (inactive)
CCN(CC(=O)Nc1ccc(NC(C)=O)cc1)C(=O)C1CC(=O)N(c2ccc3c(c2)OCCO3)C1 (stereo not given)	102% (inactive)
COC(=O)c1ccc(CNC(=O)C2CCC(=O)N(Cc3cccc(F)c3)C2)cc1 (stereo not given)	97% (inactive)
COc1ccccc1C(=O)NC(=S)Nc1ccc(N2CCOCC2)cc1	101% (inactive)
O=C(NCCN1CCOCC1)c1ccc2c(c1)N(Cc1cccc(Cl)c1)C(=O)c1ccccc1S2(=O)=O	95.8% (inactive)
O=C(CSc1ccccn1)N1CCN(S(=O)(=O)c2ccc(Cl)cc2)CC1	96.2% (inactive)
O=C(CCc1ccc(O)cc1)NN=Cc1cc(Br)ccc1O	106% (inactive)
Cc1nc(-c2ccccc2)sc1C(=O)/C=C/N(C)C	97.8% (inactive)
C=CC1=C(C(=O)O)N2C(=O)[C@@H](NC(=O)/C(=N\OCC(=O)O)c3csc(N)n3)[C@H]2SC1	71% (active)
CN(C(=O)COC(=O)c1cc(-c2ccco2)nc2ccccc12)C1CCS(=O)(=O)C1 (stereo not given)	59.4% (active)
O=C(NCCS(=O)(=O)N1CCN(c2ccccc2)CC1)c1cc(=O)c2ccccc2o1	99.7% (inactive)
O=C(c1ccc(N2CCCC2=O)cc1)N1CCN(c2ccc(C(F)(F)F)cc2[N+](=O)[O-])CC1	99% (inactive)
Cc1ccnc(SC2CC(=O)N(c3ccccc3)C2=O)n1 (stereo not given)	95.7% (inactive)
Cc1ccc(C(=O)N2CCCc3ccccc32)c(Cl)c1	104% (inactive)
Cc1ccc(NC(=O)c2sc3nc(N)c(C#N)cc3c2N)cc1	99.5% (inactive)
Cn1c(=O)[nH]c(=O)c2c1[nH]c(=S)n2Cc1ccccc1	99.1% (inactive)

SMILES	binding (percent of control)
CC(C)CCOc1ccc(C(=O)Nc2cc(S(=O)(=O)N3CCOCC3)ccc2N2CCOCC2)cc1	102% (inactive)
Cc1cccc(C(=O)C(O)(c2ccccc2)C2CCCCC2=O)c1 (stereo not given)	106% (inactive)
CC(=O)c1c(C)n(-c2ccc(N(C)C)cc2)c2ccc(OCC(N)=O)cc12	96.5% (inactive)
CN(C)c1ccc(CSc2ccccc2)cc1	-6.16% (active)
Cc1cc(C)c([N+](=O)[O-])cc1-c1ccc(/C=N/NC(=O)c2nonc2N)o1	87.1% (active)
CCCc1ccc(S(=O)(=O)N2CCN(C(=O)c3cc(C)on3)CC2)cc1	96.3% (inactive)
CCCCCC(=O)N1C[C@H](O)[C@@H](n2cc(COC(=O)c3ccccc3)nn2)C[C@@H]1c1ccc(C)cc1	102% (inactive)
O=C(O)c1ccc(S(=O)(=O)c2ccccc2)s1	123% (inactive)
Cc1cnc(C(=O)Oc2cccc(Cl)c2Cl)cn1	-19.6% (active)
CCOc1cc(C2C(C(=O)c3ccco3)=C(O)C(=O)N2Cc2ccccc2)ccc1O (stereo not given)	104% (inactive)
COc1cccc(NC(=O)Nc2ccc(F)cc2)c1	99.8% (inactive)
O=C(COC(=O)/C=C/c1ccc(Cl)cc1)NC1CCS(=O)(=O)C1 (stereo not given)	107% (inactive)
COc1ccc(-n2cc(CN(C)Cc3n[nH]c(=O)[nH]3)c(-c3cccc(F)c3)n2)cc1	103% (inactive)
COc1ccc(S(=O)(=O)N2CCCC(C(=O)Nc3ccc(NC(=O)c4ccccn4)cc3)C2)cc1 (stereo not given)	101% (inactive)
CN(C)S(=O)(=O)c1cccc(-c2nn(-c3ccccc3)cc2/C=C2\SC(=S)N(CC(=O)O)C2=O)c1	34.1% (active)
CCC(=O)Nc1ccc(C(=O)NNC(=O)c2ccc(Cl)cc2)cc1	103% (inactive)
COc1cccc(C(=O)Nc2nnc(S(=O)(=O)N3CCCCC3)s2)c1	99.3% (inactive)
Cc1ccc(-c2ccc(C3=CC(=O)CC(C)(C)C3=O)cc2)cc1	97.6% (inactive)
O=[N+]([O-])c1ccc(N/N=C/c2ccccc2)cc1	102% (inactive)
COc1ccc(N2C(=O)CC(SC(C)C)C2=O)cc1 (stereo not given)	68% (active)
COc1ccc(NC(=O)Cn2nnc(C(=O)NCCc3ccc(OC)c(OC)c3)c2N)cc1	103% (inactive)
